# Experimental data published in publication PMC12136788.
# Changes are numbered by the printed parent chain. In all, about 24,000 sequences were measured (“enrichment r”: median about 0.99, highest 2% from about 3.7 on). The sample as a whole holds a higher share of the highest values than the screen did.
# T1: UNK ZnF1-3 (human, UniProt Q9C0B0 31-174)
# T1 sequence: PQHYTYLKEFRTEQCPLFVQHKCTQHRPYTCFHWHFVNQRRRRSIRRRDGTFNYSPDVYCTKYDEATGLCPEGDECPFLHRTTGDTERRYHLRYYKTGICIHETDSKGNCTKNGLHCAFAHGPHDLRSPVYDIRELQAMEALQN
# B1: 129217275_129261777_1030_CDS_ENSMUSG00000036155_ENSMUST00000038361|mouse|control|control (ssRNA)
# RNA: GGGAGUUCUACAGUCCGACGAUCGUAGCCAUCCAUAGGAGGCAAUACACAUUUUUCCUGAACUCCAUUAAUGAUAUCUGCCACAUUAAUUUUCUCAAGCGACACCAAGCUGGGGACAGCCGUGGUGGAGUUGGUGGAGUUCGCCAACAGAGGAUUGAGCAUCA
# B2: 107042093_107043494_1117_CDS_ENSMUSG00000031878_ENSMUST00000034349|mouse|control|control (ssRNA)
# RNA: GGGAGUUCUACAGUCCGACGAUCAACAGACUGAAGCAAUUUGGCAACGUGAUUGCCUACAGCAGCAGCAUCUUUCUUUGCUUUCUCUCGGUAAACAUUCUGCAGUUUUAUGUAUUUGUUUGAAUCUGCAAUCAUAUCAGGAAUCAACAGAGGAUUGAGCAUCA
# B3: chr7:141441981:141441982:+_ENSG00000106028_ENST00000265304|hu_mus|hu_hu_hu_mus_False|58_58 (ssRNA)
# RNA: GGGAGUUCUACAGUCCGACGAUCCUCAUGUCUUACAAACUGACGAAAUACCUGUAACACAGGUCUUCGAAACAUGGCUUCUAUUUUUCUUACAACCUAAUCUUUAGGCUUUUCCUAAAGGAAAGAAAGAAAAGAGAAAAAUGACAACAGAGGAUUGAGCAUCA
# B4: chrX:16871948:16871949:-_ENSG00000102054_ENST00000404022|hu_mus|FALSE|FALSE (ssRNA)
# RNA: GGGAGUUCUACAGUCCGACGAUCAGUAAAGAUUGCUUUAGCAUCCACAAUUUUGCCUUCCUUUGGUCCUGCAUUUAUAUCCCACAGGCAGACAGUAUGGUCAUCAGAUGCACUCAGGAGAUGCCCACUCAGAUUAGAAUUCCACAACAGAGGAUUGAGCAUCA
# B5: chr22:35691198:35691199:+_ENSG00000100281_ENST00000216106|hu_mus|FALSE|FALSE (ssRNA)
# RNA: GGGAGUUCUACAGUCCGACGAUCACAGUCCUGUGAGAAGCUUAGCUGUGACAGCAGUCGGGCUAUGGGAAGGAGUUCCCUAGGAUGCCAGCUGGCUACAUGGUCCCCAAAGGUUUACUGUGAUGCUGCCUCGUUCCAUCCAGGCAACAGAGGAUUGAGCAUCA
# B6: chr9:14812383:14812384:-_ENSMUSG00000031934_ENSMUST00000164273|mus_mus|mus_mus_mus_hu_True|48_48 (ssRNA)
# RNA: GGGAGUUCUACAGUCCGACGAUCAUAGCCCAGGUAGAUACACGCUAACAGUAUAAUGAUGAGUGUCAGCAGGCGGCAGCUAAUGUAUUUCAUGAUUAAAUUAUUAGAAUUUUUCUUUGUCUUCAAGUACUGCUCCACAAUUGGCAACAGAGGAUUGAGCAUCA
# B7: chr9:14812383:14812384:-_ENSMUSG00000031934_ENSMUST00000164273|mus_mus|mus_mus_mus_hu_True|38_48 (ssRNA)
# RNA: B6 RNA with U101G, U103C
# B8: chr9:14812383:14812384:-_ENSMUSG00000031934_ENSMUST00000164273|mus_mus|mus_mus_mus_hu_True|28_48 (ssRNA)
# RNA: B6 RNA with A108G, U111C, C114U
# B9: chrX:98862621:98862622:+_ENSMUSG00000034160_ENSMUST00000044475|mus_hu|mus_mus_mus_hu_False|78_78 (ssRNA)
# RNA: GGGAGUUCUACAGUCCGACGAUCCUGCAUCUCCUUUAGAGUGUUUCCCAUAUUAGAAUAAGCAUCAGCAAAGGUAGGACUGAUUCGAAUAGCCUCCUUAUAAUGCAUCAGAGCUUCCUGCAGUUUUCCCUGCUGCUGCAGUACCAACAGAGGAUUGAGCAUCA
# B10: chr1:6284582:6284583:-_ENSG00000116237_ENST00000343813|hu_hu|motif|central (ssRNA)
# RNA: GGGAGUUCUACAGUCCGACGAUCAGCUAGGAAUACCCCUUUGAAUGUGUACUGCUACUUAUAAAAAAUAGGUAUGUAGCGGUGAUUAAAUAGAUGAAGGGCCAAAGCAUCCUAUGAGGAAGUAUUUUUAAAAUUGUAUAGAUGCAACAGAGGAUUGAGCAUCA
# B11: chr9:14812383:14812384:-_ENSMUSG00000031934_ENSMUST00000164273|mus_mus|mus_mus_mus_hu_True|68_98 (ssRNA)
# RNA: B6 RNA with C42U, U45C, G68C, G72C, U87C, C90G
# B12: chr12:1897663:1897664:+_ENSG00000006831_ENST00000357103|hu_mus|motif|central (ssRNA)
# RNA: GGGAGUUCUACAGUCCGACGAUCGCUUUGUGAUUUCAGCAACUUAUAGAGGGGAGAGAGGAAAUACUGAAAAAGGCCACGGUUUAAUGAUGAGAGAGUGAAGGUGUACAGGUUCCUAACCAGCCUAGGGCCAAAAAAGGAGACCAACAGAGGAUUGAGCAUCA
# B13: chr12:1897663:1897664:+_ENSG00000006831_ENST00000357103|hu_mus|FALSE|FALSE (ssRNA)
# RNA: B12 RNA with G80U, G81A
# B14: chr1:6284582:6284583:-_ENSG00000116237_ENST00000343813|hu_hu|FALSE|FALSE (ssRNA)
# RNA: B10 RNA with G80U, G81A
# B15: chr2:217001844:217001845:+_ENSG00000079246_ENST00000392132|hu_hu|hu_hu_hu_mus_False|98_108 (ssRNA)
# RNA: GGGAGUUCUACAGUCCGACGAUCACCGACUUGAGGAUUAGCUCUUUUGUCAUAAGCAUAUCGGACGAUGGCGACCAUGUUUAACUCAUCCAAAGCAUGAACGAGAGAGGAAAGGGCAACAGCUGCCGCCUCAUCAUCCUUUGCCAACAGAGGAUUGAGCAUCA
# B16: chr15:90999404:90999405:+_ENSG00000140575_ENST00000268182|hu_hu|FALSE|FALSE (ssRNA)
# RNA: GGGAGUUCUACAGUCCGACGAUCCUGCAGAGUCUUUUGGGCAUCACCUUCAUCCAGGGCUUCAUUAAUUAAACCAAUGGCUAAAAUCCUCUCAUGUUCCUCUUGCACCACCAGGUUCACAUGGUCCACGCAAGCUUGGAUAUCCAACAGAGGAUUGAGCAUCA
# B17: chrX:132781199:132781200:+_ENSMUSG00000042712_ENSMUST00000048687|mus_hu|motif|central (ssRNA)
# RNA: GGGAGUUCUACAGUCCGACGAUCUGCUAAUAAAAAGCAAGCUAUAUGGUAUUGUUAAUAUCAGAUAAAAAUCAAGGUAAACGGCAUUAAAUAGGGGUAAGGAUGGUUUCGAUUAACCUUCCAACGCAUCACUAUAAGUUUGUUCAACAGAGGAUUGAGCAUCA
# B18: 126502921_126503041_1455_ncRNA_ENSMUSG00000006728_ENSMUST00000140254|mouse|control|control (ssRNA)
# RNA: GGGAGUUCUACAGUCCGACGAUCUGGUCGGCUUCAGAGUUUCCACAGAAGAGAGGCCUAAGGCAGAAAAAGACUCAAAGUAUGUGUUAUAUCAAAAAUAGGGGAGUGGGGGCUGGAGAGACGGCUCAGCAGAUAAGACUGCUCCAACAGAGGAUUGAGCAUCA
# B19: chr7:34932688:34932689:-_ENSMUSG00000052997_ENSMUST00000102746|mus_mus|FALSE|FALSE (ssRNA)
# RNA: GGGAGUUCUACAGUCCGACGAUCCAAGAGCUUCUUUCUUGGGUUUGGCUGCUUAUUCAAAAAAAUAGUUCUACACUGGUCUAUUUUUCCAGAUAAAAUCUUUAAUCCUUCCAACACUAUCAAGCCGGCGAUCACUGCAUUAGUCAACAGAGGAUUGAGCAUCA
# B20: chrX:132781199:132781200:+_ENSMUSG00000042712_ENSMUST00000048687|mus_hu|FALSE|FALSE (ssRNA)
# RNA: B17 RNA with G82U, G83A
# B21: 31404426_31405736_1086_CDS_ENSG00000196792_ENST00000355683|human|control|control (ssRNA)
# RNA: GGGAGUUCUACAGUCCGACGAUCAGUCACUAAAAAAUCAAAUUCUUUCAGUGCUUCCUCAGUAUCAGGAUCGUCAGUUAGGUCAGCAGCUAAACCUUCAUUACCUAUUUUAUGUUUAUUCAUCCGAUGUUUGUCUUUUCCUUCCAACAGAGGAUUGAGCAUCA
# B22: 63494515_63562186_783_3pUTR_ENSMUSG00000025964_ENSMUST00000114107|mouse|control|control (ssRNA)
# RNA: GGGAGUUCUACAGUCCGACGAUCUAGUGGAUCUCCACGUAGUCAGAAGAUAGCAAACCAUUGUUCAGUGUGAGGUCAAGAAUGAACUUGGAGCCGAAAGCUUCGAUCUGGAAGCUUGCCUGGGCCAGAUGCACAGCCUUAUUGCAACAGAGGAUUGAGCAUCA
# Target: T1, UNK ZnF1-3
# Assay: nsRBNS (natural sequence RNA bind-n-seq); RBNS binding buffer (assumed for nsRBNS): 25 mM Tris pH 7.5, 150 mM KCl, 3 mM MgCl2, 0.01% Triton X-100, 500 ug/ml BSA, 20 U/ml SUPERase-In, 4 C; UNK is unkempt and MSI1 is Musashi-1; names of the RNAs are library labels; protein concentration not given here; high values mean tight binding
row,Binder,binding signal [enrichment R]
1,B1,1.11
2,B2,1.02
3,B3,0.678
4,B4,1.03
5,B5,1.01
6,B6,3.85
7,B7,1.52
8,B8,3.67
9,B9,1.09
10,B10,6.98
11,B11,1.27
12,B12,3.48
13,B13,3.52
14,B14,6.19
15,B15,2.19
16,B16,1.38
17,B17,5.74
18,B18,3.33
19,B19,1.12
20,B20,5.13
21,B21,0.927
22,B22,1.25
